# aSyn UTR act: Activators via SNCA 5'UTR binding, MLPCN | alpha-synuclein 5'UTR reporter, activators screen | 300,000 compounds, 7.1% hits | activity score, % (tested at 7.5 µM), hits read low | AID 1814, 2009; in the data active = activity score below about -60%
# The depositor's hits bear a star. The list is a sample of the results.
SMILES,aSyn UTR act
CC1CCN(C(=O)CCN2C(=O)/C(=C/c3cccs3)SC2=S)CC1,-74.7*
O=S(=O)(c1cccs1)N1CCCc2cccc(O)c21,-82.4*
C/C(CC(=O)Nc1ccc2c(c1)OCCO2)=N\NC(=O)c1ccccn1,-142.5*
CCOc1ccc(OCC(=O)NCCS(=O)(=O)N2CCN(c3ccc(F)cc3)CC2)cc1,-71.7*
COC(=O)c1cnn(-c2cc(Oc3cccc(C)c3)ncn2)c1N,-138.0*
Cc1occc1C(=O)Nc1ccc(Br)cc1F,-165.3*
C(=N\Nc1nc2ccccc2[nH]1)/c1ccccn1,111.7
COc1cc(OC)cc(C(=O)NNC(=O)c2ccccn2)c1,72.7
CC(=O)n1cc(/C=N/NC(=O)c2ccc(Cl)cc2)c2ccccc21,-69.1*
O=C(CCNS(=O)(=O)c1cccs1)N1CCCCCC1,-102.4*
O=c1[nH]c2ccccc2cc1-c1nnn(-c2ccc(F)cc2)n1,-102.8*
Cc1ccc(OCC(=O)Nc2ccccc2[N+](=O)[O-])c(Br)c1,-207.2*
Cc1cccc(C)c1OCc1cc(C(=O)N2CCC(c3ccncc3)CC2)no1,-93.3*
Cc1c(CCC(=O)N2CCC(C(=O)O)CC2)c(=O)oc2cc3oc4c(c3cc12)CCCC4,74.1
COc1ccc(NCc2nc3ccccc3n2CCOc2ccccc2)cc1,-206.5*
Nc1c(-c2ccccc2)n[nH]c1-c1ccccc1,-219.0*
O=C(Cc1ccccc1F)Nc1ccc(SC(F)F)cc1,-136.9*
COc1ccc(C2OC(=O)CC2C(=O)NCc2ccc(Cl)cc2)cc1OC (stereo not drawn),-77.8*
Cc1cc(NC(C)c2ccccc2)n2ncc(-c3ccccc3)c2n1 (stereo not drawn),-83.0*
N/C(=N\OC(=O)COc1ccccc1)c1ccc(Cl)cc1,-67.1*
COc1ccc2cnn(-c3ccc(OC(F)(F)Cl)cc3)c(=O)c2c1OC,-70.4*
Cc1cccc(-n2ccnc2SCC(=O)Nc2nccs2)c1,-132.4*
CSc1nnc(NC(=O)c2ccc3c(c2)OCO3)s1,81.4
O=C(NC1CCCC1)c1cc(-c2ccc(Cl)c(Cl)c2)on1,-150.8*
Cc1ccc(S(=O)(=O)Oc2ccc(C)cc2/C=N/N=C2\NC(=O)C(C)S2)cc1 (stereo not drawn),-66.2*
SMILES,aSyn UTR act
[O-]/C(=C(\C(=S)Nc1ccccc1F)[n+]1ccccc1)c1ccc(-c2ccccc2)cc1,-71.5*
COc1ccccc1C(=O)Nc1nsc(-c2ccccc2)n1,-152.4*
Cc1ccc(N=Cc2cccc(O)c2O)c(C)c1,-62.5*
CCCN(CCC)CCCNC(=O)c1cc2c(=O)n(CC)c3ccccc3c2s1,-299.7*
Cc1ccccc1NC(=O)CSc1nc2ccccc2o1,-157.9*
Cc1cc(NC(=O)c2ccc([N+](=O)[O-])cc2)no1,-130.3*
COc1cc(CNCc2ccccn2)ccc1OCc1ccc(Cl)cc1,-65.9*
O=C(Nc1ccc(Nc2ccccc2)cc1)c1ccc(Br)o1,-127.9*
O=C(Oc1ccc2ccc(O)cc2c1)c1ccccc1Cl,-128.4*
COc1ccc(C(=O)Cc2ccc(OC)c(OC)c2)cc1,-109.4*
Cc1c(NC(=O)/C(C#N)=C/c2ccc(-c3ccccc3Cl)o2)c(=O)n(-c2ccccc2)n1C,56.0
COc1cccc(CNc2nc3nc(C)c(Cl)c(C)n3n2)c1,-95.1*
COc1cc2oc(-c3ccc(O)cc3)cc(=O)c2c(O)c1OC,-73.4*
COc1ccccc1-c1nnc(Sc2nc([N+](=O)[O-])nn2C)o1,-82.7*
COc1cc(/C=N/NC(=O)c2ccccc2O)ccc1OCC(=O)Nc1ccccc1,-140.0*
COc1ccc(OC)c(-c2cc(C(=O)Nc3cccc(Cl)c3)no2)c1,-67.9*
COc1ccc(/C=C/C(=O)Nc2ccc(-n3nncc3-c3ccc(OC)c(OC)c3)cc2)cc1OC,59.0
Clc1ccc(-c2nc3ccncc3[nH]2)cc1,-100.5*
O=C(NC1=NCCS1)c1cc(-c2ccc(-c3ccccc3)cc2)nc2ccccc12,-88.2*
Cc1ccc(-c2csc(NC(=O)CSC3=NCCS3)n2)cc1,-98.9*
O=Cc1ccc(O)c2ncccc12,62.8
Fc1ccc(/C=N/Nc2nccnc2Cl)cc1,-120.5*
Cc1ccc2nc(SCC(=O)Nc3cc(C(F)(F)F)ccc3N3CCOCC3)[nH]c2c1,95.8
O=C(Nc1ccc(Cl)cc1)NC1CCCCC1,-174.8*
O=c1oc2c(-c3cccc(F)c3)cc(O)cc2s1,-79.5*
SMILES,aSyn UTR act
O=C(CCCN1C(=O)/C(=C/c2ccccc2Cl)SC1=S)NNC(=O)c1ccccc1Cl,100.3
Cc1ccc(NC(=S)NNC(=O)c2ccco2)cc1,-74.3*
O=C(Nc1ccc(F)cc1)/C(Cl)=C/c1ccccc1,-258.0*
O=C(COCc1cc(-c2ccc3c(c2)OCO3)on1)N1CCCCC1,-90.0*
CC(C)(C)n1ncc2c(=O)n(CC(=O)NCc3ccccc3Cl)cnc21,-90.2*
O=C(Nc1ccc2c(c1)OCCO2)c1cc2sccc2n1Cc1ccc(F)cc1,-109.7*
CC(=O)Oc1c(Cl)cc(Cl)cc1/C=C/c1ccc2ccccc2n1,-205.2*
O=C(NC1CCCC1)c1cc(-c2ccccc2O)on1,-77.4*
O=[N+]([O-])c1cc(C(F)(F)F)ccc1Sc1ccc2ccccc2n1,-75.3*
COc1ccc(-c2noc(N(C)CC(=O)Nc3cccc(C(F)(F)F)c3)n2)cc1,-76.3*
Cc1cccc(C)c1OCc1cc(C(=O)NC2CCC2)no1,-65.6*
O=[N+]([O-])c1ccc(Sc2n[nH]c(-c3ccccc3)n2)nc1,-73.0*
C/C(=N/OC(=O)CC(C)C)c1cc(-c2ccc(Cl)cc2)no1,-145.7*
COc1ccc(OC)c(/C=N/N(C)c2ccccc2)c1,-187.4*
O=C(N/N=C/c1ccc([N+](=O)[O-])o1)c1ccc2c(c1)OCO2,93.6
COc1cccc(NC(=O)Nc2nc(SC)ns2)c1,-151.1*
CC(C)COc1ccc(C(=O)Nc2ncn[nH]2)cc1,-66.3*
COc1ccc(OCC(=O)Nc2ccccc2Cl)cc1,-110.6*
COCCn1c(C)cc(C2=NNC(=Nc3ccccc3F)SC2)c1C,91.4
CN(C(=O)COC(=O)c1cc(-c2ccc(Cl)s2)nc2ccccc12)C1CCS(=O)(=O)C1 (stereo not drawn),-82.1*
O=C(c1cc([N+](=O)[O-])ccc1N1CCOCC1)N1CCN(c2ccccc2)CC1,91.4
COc1ccc(OC)c(N/C=C/C(=O)c2ccccc2)c1,82.7
N/C(=N\OC(=O)Cc1ccccc1)c1ccccc1Cl,-143.5*
Cc1cc(=O)oc2cc(NC(=O)c3cccc(F)c3)ccc12,-151.9*
O=C(Nc1ccccc1)N(C1=NCCCCS1)c1cccc2ccccc12,-84.8*
SMILES,aSyn UTR act
Cc1ccc(C)c(NC(=S)c2nc3ccccc3s2)c1,-258.2*
O=C(Nc1ccc(-c2csc(Nc3ccccc3)n2)cc1)c1ccccc1,-86.9*
CC(C)CC(=O)Nc1ccc2oc(-c3cccnc3)nc2c1,-120.1*
Cc1cc(=O)n(C(NC(=O)c2ccccc2)C(=O)c2ccccc2)cn1 (stereo not drawn),-84.1*
Cc1nc(C)c(-c2csc(Nc3ccc(F)cc3)n2)s1,-152.2*
Cc1cc(C(=O)CN2CCCCC2)c(C)n1-c1ccc(F)cc1,-128.9*
O=C(CSCc1ccccc1)Nc1ccc2c(c1)OCO2,-154.0*
Cc1ccc(SCC(=O)Nc2cccc(-c3nnc(-c4ccco4)o3)c2)cc1,-144.1*
Cc1nc(NC(=O)c2ccco2)sc1-c1csc(Nc2ccc(Cl)cc2)n1,-69.7*
CC(C)(C)c1nnc(N/N=C/c2ccccc2O)n(N)c1=O,110.0
Cc1nc2c(-c3ccccc3)cnn2c(N2CCOCC2)c1C,-191.5*
Nc1nc(-c2nc3ccccc3[nH]2)cs1,-86.2*

# High-throughput results: PubChem BioAssay, Broad Institute
